Screens as filed in PubChem BioAssay.
Only some compounds are listed: those with a hit (about 1.3% of all), similar ones and a draw of the others.
TRPV1 ag = HTS Assay for Compounds that Act as Agonists of the Vanilloid Receptor 1; Transient receptor potential cation channel subfamily V member 1 (Homo sapiens), Q8NER1; TRPV1-expressing cells, Fluo-8 calcium influx, agonist mode; activation, % at 8.33 µM; 320,000 compounds, 0.19% hits; in the data active = activation above about 80%; inconclusive = between about 30% and that limit; note: 0% is about no effect
Target sequence (Q8NER1 whole entry, looked up): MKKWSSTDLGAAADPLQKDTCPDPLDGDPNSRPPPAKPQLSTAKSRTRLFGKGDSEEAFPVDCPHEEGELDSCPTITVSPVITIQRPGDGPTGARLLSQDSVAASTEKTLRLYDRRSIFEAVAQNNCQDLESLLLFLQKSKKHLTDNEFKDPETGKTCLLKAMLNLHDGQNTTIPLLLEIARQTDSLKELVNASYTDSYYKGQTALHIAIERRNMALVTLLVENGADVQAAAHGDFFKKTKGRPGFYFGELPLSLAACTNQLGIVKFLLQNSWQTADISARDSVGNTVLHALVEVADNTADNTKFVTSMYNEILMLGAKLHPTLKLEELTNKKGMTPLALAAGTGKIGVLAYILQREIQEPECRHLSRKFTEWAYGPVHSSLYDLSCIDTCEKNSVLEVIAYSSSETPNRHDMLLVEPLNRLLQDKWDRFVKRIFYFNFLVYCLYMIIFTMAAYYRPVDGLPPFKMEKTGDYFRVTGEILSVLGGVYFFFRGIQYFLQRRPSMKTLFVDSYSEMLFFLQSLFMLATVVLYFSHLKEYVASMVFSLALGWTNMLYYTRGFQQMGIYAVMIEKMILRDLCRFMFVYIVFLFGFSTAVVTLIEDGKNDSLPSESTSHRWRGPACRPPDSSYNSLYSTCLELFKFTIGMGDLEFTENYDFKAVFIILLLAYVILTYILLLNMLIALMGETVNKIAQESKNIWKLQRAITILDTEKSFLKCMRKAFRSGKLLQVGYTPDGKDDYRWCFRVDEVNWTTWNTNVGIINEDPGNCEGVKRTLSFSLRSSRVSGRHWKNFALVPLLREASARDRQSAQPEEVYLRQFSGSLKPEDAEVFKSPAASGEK
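Cells expressing TRPV1 were dye-loaded with Fluo-8 and read kinetically: 10 s baseline, 3 min after compound (agonist portion), then 2 min after EC20 capsaicin (allosteric enhancer portion). Calcium-bound dye fluorescence at 480/520 nm.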
TRPV1 PAM = HTS Assay for Compounds that Act as Potentiators of the Vanilloid Receptor 1; Transient receptor potential cation channel subfamily V member 1 (Homo sapiens), Q8NER1; TRPV1-expressing cells, Fluo-8 calcium influx, capsaicin EC20 potentiation; potentiation, % at 8.33 µM; 320,000 compounds, 0.02% hits; AID 540277, 2011; in the data active = potentiation above about 80%; inconclusive = between about 30% and that limit; note: 0% is about no effect
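Fluo-8 calcium influx in TRPV1-expressing cells, kinetic read (ex 480/em 520 nm). Compound added and read 3 min for agonist activity, followed by capsaicin at EC20 final and 2 min further read for enhancement.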
KCNH2 3.1 block = qHTS for Inhibitors of KCHN2 3.1: Mutant qHTS; U2OS KCNH2 3.1, thallium flux FluxOr; active compounds read low; 340,000 compounds, 0.95% hits; activity change, % (tested at about 1.8 µM);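 active = maximum activity change below -70%; inconclusive = maximum activity change from -70% to -50%; inactive = maximum activity change above -50%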;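 note: thallium influx rate constant from kinetic fluorescence after stimulation buffer; % is set by controls: 0 for no effect and ±100 for the full control effect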
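Kinetic fluorescence (2 min after stimulation buffer) measures Tl+ influx through KCNH2 3.1 expressed by viral transduction in U2OS cells; the rate constant is normalized against DMSO controls serving as positive and negative references.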
hERG WT inh = qHTS for Inhibitors of KCHN2 3.1: Wildtype qHTS; Voltage-gated inwardly rectifying potassium channel KCNH2 (Homo sapiens), Q12809; U2OS, BacMam KCNH2, thallium flux FluxOr; active compounds read low; activity change, % at 1.84 µM; 340,000 compounds, 0.37% hits; AID 720551, 2013;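 active = maximum activity change below -70%; inconclusive = maximum activity change between -70% and -50%; inactive = maximum activity change above -50%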; note: % is set by controls: 0 for no effect and ±100 for the full control effect
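U2OS cells transduced with wild-type KCNH2 virus are loaded with FluxOr dye for 45 min, and thallium flux is measured in kinetic reads before and after stimulation buffer. Rate constants are normalized to DMSO controls.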
* hit, by the source's call; i = inactive; ? = inconclusive; / = no result given.

SMILES	TRPV1 ag	TRPV1 PAM	KCNH2 3.1 block	hERG WT inh
Cc1ccc(CSCC(=O)NCc2ccc(F)cc2)cc1	82.0*	-1.9	-4.3	-1.3
Cc1cccc(-c2nnc(-c3ccc4ccccc4c3)o2)c1	/	/	5.5	-2.9
O=C1OCCN1CCNCc1cn(-c2ccc(F)cc2)nc1-c1ccccc1Cl	-1.7	20.4	-7.4	-149.9*
OCCOCCn1c(C2CCCN2c2nc(-c3ccc(F)cc3)cs2)nc2cc(C(F)(F)F)ccc21 (stereo unspecified)	/	/	-101.4*	-102.8*
CC(=O)N1Cc2[nH]c3ccccc3c2CC1C(=O)O (stereo unspecified)	1.3	-4.9	-80.8*	-11.5
CCOC(=O)[C@H]1[C@H]2COc3ccc(Cl)cc3[C@@H]2N2C(=O)c3cc(F)c(F)cc3NC(=O)[C@@]12C	81.1*	17.5	-193.5*	10.7
O=C(NCCCn1ccnc1)/C(=C/c1ccccc1)NC(=O)c1ccccc1	-0.8	5.0	-113.0*	-136.5*
COc1cc(O)c(C(CCN2CCCC2)c2ccc3c(c2)OCO3)c(OC)c1 (stereo unspecified)	3.5	?	/	/
CCCCCCCCCCOC(=O)Cn1c(COc2cccc(C)c2)[n+](C)c2ccccc21	9.8	-15.2	-25.5	-20.2
COc1ccc(/C=C/c2cc(C(=O)O)c3ccccc3n2)cc1	1.4	0.9	12.3	-14.6
Cc1ccc(NC(=O)Cc2nn(C)c(=O)c3ccccc23)cc1F	-3.0	10.9	-2.1	5.5
COc1cccc(-c2ccc3c(c2)C2CC3CCN2C(=O)c2ccc(Cl)cc2)c1 (stereo unspecified)	/	/	/	-5.2
COc1ccc(OC)c(NCc2cccn2-c2nnc(N3CCC(C)CC3)s2)c1	18.6	-2.8	/	/
CCCCN(C(=O)c1ccc(-c2ccc(Cl)cc2)o1)c1c(N)n(CCCC)c(=O)[nH]c1=O	2.6	5.8	3.8	-201.8*
COc1ccc(-c2nc(Cn3c(SCc4ccc(F)cc4)nc4ccncc43)c(C)o2)cc1OC	-1.7	6.1	-1.7	-33.3
CN(C)c1ccc(/C=C(\NC(=O)c2ccccc2)C(=O)NCCCn2ccnc2)cc1	-0.4	9.9	-7.0	11.3
CSc1ccc(/C=N/NC(=O)CN2CCN(Cc3ccccc3Cl)CC2)cc1	1.7	-6.5	-82.2*	28.5
Cc1cccc(-c2nc(CN3CCCC(C(=O)NC4CCCC4)C3)c(C)o2)c1 (stereo unspecified)	11.7	4.8	-82.1*	38.0
O=C(CCc1c[nH]c2ccccc12)NCCc1ccc(Cl)cc1	80.1*	-0.1	-3.7	-14.8
Cc1cccc(C)c1NC(=O)CN	-1.9	0.9	-14.8	2.8
CC(=O)Nc1cccc(Nc2nc(-c3ccccc3F)nc3ccccc23)c1	96.2*	-15.2	/	5.2
COC(=O)c1ccc(OCC(O)CN2CCN(C(=O)c3ccco3)CC2)c(OC)c1 (stereo unspecified)	-1.2	4.8	-85.5*	2.4
Cc1ccc(-n2cc(CN3CCC(CO)(Cc4ccccc4)CC3)cn2)cc1	11.8	-10.3	/	/
O=C(CCCNC(=O)/C(=C\c1ccc(F)cc1)NC(=O)c1ccccc1)OCc1ccccc1	2.1	11.2	-40.7	-20.4
COc1ccc(C(=O)c2c3ccc(C(F)(F)F)cc3[n+]([O-])n2CCCC(N)=O)cc1	?	-20.4	-7.9	22.8
SMILES	TRPV1 ag	TRPV1 PAM	KCNH2 3.1 block	hERG WT inh
S=c1nc(-c2ccccc2)[nH]c2ccccc12	5.7	3.1	30.9	-10.8
COc1ccc(OC)c(NS(=O)(=O)c2ccc(Br)s2)c1	1.5	?	/	/
Cn1c(N)c(C(=O)CSc2n[nH]c(-c3ccccc3)n2)c(=O)n(C)c1=O	-0.7	0.6	25.6	-0.9
CCc1nc2cccnc2n1-c1ccc(CC(=O)NC(C)CC)cc1 (stereo unspecified)	1.4	-5.8	10.7	5.1
CCC(CC)c1nnc(NC(=O)c2cc([N+](=O)[O-])ccc2N2CCOCC2)s1	/	/	7.7	1.4
COc1ccc([C@]23Cc4cc(OC)c(OC)cc4C(O2)c2c(c4ccccc4oc2=O)O3)cc1	i	i	/	/
Cc1nnc(SCC(=O)Nc2nc(-c3ccccc3)cs2)n1N	3.4	?	4.7	-7.9
CN(C)c1cc(-c2ccc(Cl)c(Cl)c2)oc(=O)c1Cl	?	11.4	-97.8*	2.1
CC(C)c1ccc(NC(=O)C2CCN(C(=O)[C@@H]3Cc4ccccc4CN3)CC2)cc1	16.0	-5.1	-87.5*	-16.9
CCc1ccc(-c2nc(CN3CCC(C(=O)NCc4ccc(F)cc4)CC3)c(C)o2)cc1	17.5	-5.4	-107.1*	?
COc1nc(NC2OC(CO)C(O)C(O)C2O)c(N)c(=O)[nH]1 (stereo unspecified)	/	/	0.4	-6.9
CCN(CC(=O)Nc1ccc(OC)cc1)C(=O)Cc1ccc(OC)c(S(=O)(=O)N2CCOCC2)c1	-1.6	?	2.6	-10.3
Cc1ccc(C(=O)NC2CCS(=O)(=O)C2)cc1S(=O)(=O)N1CCCCCC1 (stereo unspecified)	2.9	12.5	-114.2*	13.9
Nc1ccc2c(c1)[nH]c(=O)c1ccccc12	/	/	-196.1*	-11.9
CCCCCCCCCCOC(=O)Cn1c(COc2ccccc2)[n+](C)c2ccccc21	7.2	-29.0	3.2	-46.8
CC(C)c1c(C(=O)N/N=C/C=C/c2ccccc2)nnn1-c1nonc1N	?	-26.6	-9.6	-8.5
N#Cc1ccc(/C=C\c2nccc3c2[nH]c2ccccc23)cc1	90.1*	-1.8	-18.4	7.2
COc1ccccc1C1CCN(Cc2ccc(C)cc2)CC1	-1.8	14.9	-83.5*	38.6
CCOC(=O)/C(C#N)=C1/C=CN(Cc2ccccc2)C=N1	2.7	-7.1	6.8	-248.8*
CCOC(=O)c1ccc(NC(=S)N(CCN2CCCCCC2)Cc2ccco2)cc1	8.6	2.4	-89.6*	15.4
COc1cc(O)c(C(CCN2CCN(c3ccccc3)CC2)c2ccc3c(c2)OCO3)c(OC)c1 (stereo unspecified)	-0.1	7.1	-89.8*	?
Cc1ccc(NC(=O)CN(C)C(=O)c2cccnc2Nc2cccc(C(F)(F)F)c2)cc1	5.4	-2.0	3.1	-7.5
CC12CN3CC(C)(CN(C1)C3c1ccccc1F)C2 (stereo unspecified)	2.5	2.5	-98.7*	1.4
